Measured values taken from PubChem BioAssay (EPA / NIEHS).
Records with an inconclusive call do not appear. Activity calls are given as the source filed them. How the source made its calls, unless noted: active means hit-call score of the fitted dose curve at least 0.9, where 1 is the maximum; inactive means score below 0.9.

Assays:
[1] = CCTE_Mundy_HCI_Cortical_Synap_Neur_Matur_NeuriteLength: CCTE's Synaptogenesis and Neurite Maturation Assay in rat cortical cells for Neurite Length, Mundy Lab (AID 2284214)
Procedure, shortened: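 Cultures of rat primary cortical cells received chemical at DIV 7 and were fixed at DIV 12, after glial arrest with AraC at DIV 5. Neurite length was measured by automated imaging of MAP2 immunofluorescence.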

[2] = CCTE_Mundy_HCI_Cortical_Synap_Neur_Matur_NeuriteSpotCountPerNeuron: CCTE's Synaptogenesis and Neurite Maturation Assay in rat cortical cells for Neurite Spot Count per Neuron Count, Mundy Lab (AID 2284215)
Procedure, shortened: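 Rat cortical primary cultures; AraC DIV 5 to arrest glia; dosing + media change DIV 7; fixed DIV 12. Anti-MAP2/anti-synaptophysin, Hoechst nuclei; HCI puncta count per neuron, positive fitting direction vs DMSO.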

[3] = CCTE_Mundy_HCI_Cortical_Synap_Neur_Matur_SynapseCount: CCTE's Synaptogenesis and Neurite Maturation Assay in rat cortical cells for Synapse Count, Mundy Lab (AID 2284218)
Procedure, shortened: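 Cells were plated, allowed 2 hr to attach, treated with AraC at DIV 5, then exposed to chemicals from DIV 7 until DIV 12. After fixation and MAP2/synaptophysin immunolabelling, synapses per neuron were quantified by automated imaging against DMSO.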

[4] = CCTE_Mundy_HCI_Cortical_Synap_Neur_Matur_CellBodySpotCount: CCTE's Synaptogenesis and Neurite Maturation Assay in rat cortical cells for Cell Body Spot Count, Mundy Lab (AID 2284223)
Procedure, shortened: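 Rat cortical neurons; AraC @ DIV 5; dose + media change DIV 7; fix DIV 12; anti-MAP2/anti-synaptophysin IF, Hoechst; HCI count of soma synaptophysin puncta/neuron; DMSO = negative control.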

[5] = UKN2_HCS_IMR90_cell_viability: Viability Assessment in the University of Konstanz (UKN) Leist Lab Neural Crest Cell Migration Assay in human induced IMR90 Pluripotent Stem Cells (UKN2) (AID 2284233);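 further: viability of neural crest cells differentiated from IMR90 iPSC measured by calcein-AM fluorescence imaging; cells exposed to compound for 24 h after a 24 h migration phase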
Procedure, shortened: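 cMINC format, iPSC-derived neural crest (IMR90); 24 h migration (EGF/FGF, N2-S), then 24 h toxicant. Calcein-AM/H-33342 stain 30 min; fluorescence intensity by HCS; DMSO-normalised, bidirectional fitting.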

[6] = CCTE_Mundy_HCI_Cortical_NOG_NeuronCount: CCTE's Neurite Outgrowth Assay in rat cortical cells for Neuron Count, Mundy Lab (AID 2284236; active means hit-call score of the fitted dose curve at least 0.9, where 1 is the maximum;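 further: neurons counted by imaging betaIII-tubulin and Hoechst stained cortical cells; cells exposed to compound for about 48 hours before fixation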)
Procedure, shortened: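 Read-out: neuron number by high-content imaging of betaIII-tubulin (Alexa Fluor-488) and Hoechst-labelled rat primary cortical cells.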

[7] = CCTE_Mundy_HCI_Cortical_NOG_BPCount: CCTE's Neurite Outgrowth Assay in rat cortical cells for Branch Point Count, Mundy Lab (AID 2284237)
Procedure, shortened: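 Measured 50.33 h after dosing, this morphology endpoint uses rat primary cortical cultures labelled for betaIII-tubulin. Branch points are quantified by high-content imaging, with DMSO as negative control and baseline.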

[8] = CCTE_Mundy_HCI_hNP1_Casp3_7: CCTE's Caspase-Glo 3/7 Assay in human neuroprogenitor cells for Apoptosis, Mundy Lab (AID 2284240)
Procedure, shortened: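 Neuroepithelial-lineage stem cells from WA09 embryonic cells were treated with chemicals after 40–44 h of culture. Twenty-four hours later, caspase-3/7 activation was detected luminescently after a 30 min room-temperature reagent step, with DMSO as baseline.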

[9] = CCTE_Mundy_HCI_hNP1_CellTiter: CCTE's Cell Titer-Glo 2 Assay in human neuroprogenitor cells for Viability, Mundy Lab (AID 2284241; active means hit-call score of the fitted dose curve at least 0.9, where 1 is the maximum)
Procedure, shortened: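 Measures ATP content in human neural progenitors derived from WA09 embryonic cells. Read-out at 26.5 hours after dosing, with DMSO serving as the negative control and baseline.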

[10] = IUF_NPC2c_oligodendrocyte_migration_120hr: Leibniz Research Institute for Environmental Medicine (IUF) 120-hour Neural Progenitor Cell Migration Assay for Oligodendrocyte Migration (NPC2c) (AID 2284297)
Procedure, shortened: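 Read-out is the mean distance of O4-positive oligodendrocytes from the sphere core edge at 120 h, normalized to radial glia migration and fitted in the gain direction against DMSO. Spheres of primary human neural progenitors differentiated on laminin under continuous compound exposure.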

[11] = IUF_NPC2a_radial_glia_migration_120hr: Leibniz Research Institute for Environmental Medicine (IUF) 120-hour Neural Progenitor Cell Migration Assay for Radial Glia Migration (NPC2a) (AID 2284298)
Procedure, shortened: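 Readout: distance in um from sphere core edge to migration-area edge, derived from Hoechst nuclei density with a threshold-defined polynomial boundary. Spheres: hNPC, GW 16-19, 0.3 mm, on PDL/laminin; exposure 5 days; DMSO is baseline.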

[12] = IUF_NPC2b_neuronal_migration_120hr: Leibniz Research Institute for Environmental Medicine (IUF) 120-hour Neural Progenitor Cell Migration Assay for Neuron Migration (NPC2b) (AID 2284300)
Procedure, shortened: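 Read-out is mean distance from sphere edge to each TUBB3-positive neuron at 120 h, expressed relative to radial glia migration distance and to DMSO baseline. Single 0.3 mm human NPC spheres differentiated on laminin under continuous compound exposure.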

[13] = IUF_NPC3_neuronal_differentiation_120hr: Leibniz Research Institute for Environmental Medicine (IUF) 120-hour Neuronal Differentiation Assay (NPC3) (AID 2284301)
Procedure, shortened: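 Neuronal differentiation of primary human neural progenitors measured by high-content imaging: percent TUBB3+ of Hoechst+ nuclei within migrated area at 120 h, seven-point serial dilution plus solvent control, gain or loss relative to DMSO.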

[14] = IUF_NPC4_neurite_length_120hr: Leibniz Research Institute for Environmental Medicine (IUF) 120-hour Neuronal Morphology Assay for Neurite Length (NPC4) (AID 2284302)
Procedure, shortened: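 Neurons from differentiating human fetal neural progenitor spheres are scored for average neurite length after five days of compound exposure. Fitting uses DMSO as negative control.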

[15] = IUF_NPC5_oligodendrocyte_differentiation_120hr: Leibniz Research Institute for Environmental Medicine (IUF) 120-hour Oligodendrocyte Differentiation Assay (NPC5) (AID 2284304; active means hit-call score of the fitted dose curve at least 0.9, where 1 is the maximum;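 further: primary human fetal neural progenitor spheres plated to migrate and differentiate; share of O4-positive cells among Hoechst nuclei found by CNN image analysis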)
Procedure, shortened: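 Oligodendrocyte differentiation was scored after 120 h as the O4-positive share of Hoechst-stained nuclei across the neurosphere migration area, using a trained convolutional neural network on high-content fluorescence images. Human fetal neural progenitor spheres were dosed from day 0, normalised to DMSO.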

[16] = IUF_NPC2-5_cytotoxicity_72hr: Cytotoxicity Assessment at 72 hours in the Leibniz Research Institute for Environmental Medicine (IUF) Neural Progenitor Cell Migration and Differentiation Assay for Cytotoxicity (NPC2-5) (AID 2284306; active means hit-call score of the fitted dose curve at least 0.9, where 1 is the maximum;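 further: LDH release into supernatant measured by resorufin fluorescence marking membrane damage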)
Procedure, shortened: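 Primary human neural progenitor spheres migrate and differentiate on laminin. Compound is present from the start of differentiation, with DMSO kept at or below 0.1%. At 72 h, supernatant LDH is quantified fluorometrically, with values fitted in the positive direction.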

[17] = IUF_NPC2-5_cytotoxicity_120hr: Cytotoxicity Assessment at 120 hours in the Leibniz Research Institute for Environmental Medicine (IUF) Neural Progenitor Cell Migration and Differentiation Assay (NPC2-5) (AID 2284307; active means hit-call score of the fitted dose curve at least 0.9, where 1 is the maximum)
Procedure, shortened: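 Sphere plating starts differentiation and exposure together at day 0. Compound solution is half-replaced on day 3. At 120 h, medium supernatant is taken for an LDH membrane-integrity read based on resazurin reduction to resorufin fluorescence.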

[18] = IUF_NPC2-5_cell_number_120hr: Cell Number Assessment at 120 hours in the Leibniz Research Institute for Environmental Medicine (IUF) Neural Progenitor Cell Migration and Differentiation Assay (NPC2-5) (AID 2284308);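 further: count of Hoechst-stained nuclei in migration zone around plated human neural progenitor spheres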
Procedure, shortened: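 hNPC spheres, one per well, PDL/laminin, N2 medium, 37C, 5% CO2. Dosing day 0 → half-medium change with fresh compound day 3 → fix 120 h. Readout: Hoechst+ nuclei count, migration area; 7 concentrations plus solvent control.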

[19] = IUF_NPC2-5_viability_120hr: Viability Assessment at 120 hours in the Leibniz Research Institute for Environmental Medicine (IUF) Neural Progenitor Cell Migration and Differentiation Assay (NPC2-5) (AID 2284312)
Procedure, shortened: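 Human fetal (GW 16-19) neural progenitor spheres of 0.3 mm were plated on poly-D-lysine/laminin in N2 differentiation medium and exposed from day 0 for 120 h, with half-medium refresh at day 3. Viability was read as alamar blue resazurin-to-resorufin fluorescence against DMSO.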

[20] = CCTE_Mundy_HCI_iCellGluta_NOG_NeuriteLength: CCTE's Neurite Outgrowth Assay in iCellGluta cells for Neurite Length, Mundy Lab (AID 2284318; active means hit-call score of the fitted dose curve at least 0.9, where 1 is the maximum)
Procedure, shortened: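 Automated high-content imaging of betaIII-tubulin (Alexa Fluor-488) and Hoechst-stained cells gave neurite length, normalized to the DMSO baseline.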

[21] = IUF_NPC1_cytotoxicity_72hr: Cytotoxicity Assessment at 72 hours in the Leibniz Research Institute for Environmental Medicine (IUF) Neural Progenitor Cell Proliferation Assay (NPC1) (AID 2284332; active means hit-call score of the fitted dose curve at least 0.9, where 1 is the maximum;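 further: rising LDH signal means more cytotoxicity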)
Procedure, shortened: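 Membrane-integrity loss is scored from LDH released into the medium, detected as resorufin fluorescence, with activity fitted upward relative to baseline. Test material stays on human fetal-derived progenitor spheres for 72 h.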

[22] = CCTE_Mundy_HCI_iCellGluta_NOG_NeuronCount: CCTE's Neurite Outgrowth Assay in iCellGluta cells for Neuron Count, Mundy Lab (AID 2284340; active means hit-call score of the fitted dose curve at least 0.9, where 1 is the maximum;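 further: cells fixed about 48 h after compound addition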)
Procedure, shortened: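 Neuron count read by automated high-content imaging of Hoechst 33342 and betaIII-tubulin/Alexa Fluor-488 labelling in human iPSC glutamatergic neurons. Activity fitted relative to DMSO.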

[23] = CCTE_Mundy_HCI_iCellGluta_NOG_NeuriteCount: CCTE's Neurite Outgrowth Assay in iCellGluta cells for Neurite Count, Mundy Lab (AID 2284342; active means hit-call score of the fitted dose curve at least 0.9, where 1 is the maximum;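 further: chemical exposure about 48 hours starting 2 hours after plating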)

Measured: outcome

C[C@@H]1CC[C@@H](C(C)(C)O)[C@H](O)C1
inactive: all assays above
